Measured values: PubChem BioAssay AID2596 (National Center for Advancing Translational Sciences (NCATS), 2010)
Inconclusive results are not listed. Unmarked numbers belong to inactive results. Activity calls are given as the source filed them. Calls follow the shape of the dose curve; as a rule, active = well fitted inhibition curve with a large enough effect; inconclusive = small, poorly fitted or top-dose-only effect, or effect the other way; inactive = flat fitted curve, though single readings scatter.

Molecular target: Lysosomal acid glucosylceramidase (Homo sapiens) (UniProt P04062)
Experiment: qHTS Assay for Inhibitors and Activators of N370S glucocerebrosidase as a Potential Chaperone Treatment of Gaucher Disease: Purified N370S Glucocerebrosidase Cleavage of Glucosylceramide
Conditions: purified N370S GCase; series mostly up to 77.6 µM; activity change, negative = inhibition: at the top concentration
From the text: NIH Chemical Genomics Center [NCGC]
NIH Molecular Libraries Probe Production Centers Network [MLPCN]
Assay Submitter (PI): Wei Zheng
Glucocerebrosidase (GC) catalyzes the hydrolysis of beta-glucocerebroside to glucose and ceramide in lysosomes. Mutations in the glucocerebrosidase gene result in Gaucher disease, an autosomal recessive lysosomal storage disorder. Many of the mutations encountered in patients with Gaucher disease are missense alterations that may cause misfolding, decreased stability and/or mistrafficking of this lysosomal protein. […] These inhibitors include iminosugar analogs and three non-iminosugar inhibitors identified from a previous HTS of 62,000 compounds with the wild type recombinant enzyme. However, the enhancement of enzyme activity by the chaperone action of an enzyme inhibitor must be balanced against the direct inhibition of the enzyme. An enzyme activator could also function as a chaperone by binding to the enzyme and helping to correct its misfolding and mistrafficking. While activators for GC have not yet been identified, they may have better therapeutic potential than inhibitors. Therefore the discovery and development of chemical activators may provide a new strategy for the chaperone therapy.
We have optimized a new assay using N370S mutant GC derived from the spleen of a Gaucher patient. […] In addition, the MLPCN compound library has expanded, which increases the chance of finding new and better probes.
This assay characterizes compound activity using purified, mutant enzyme cleavage of the native substrate for the enzyme instead of mutant enzyme from tissue homogenate. Compound activity differences may be due to the absence of endogenous cofactors found in tissue homogenate as well as inherent differences in enzyme stability and catalytic activity using the difference substrates.
NCGC Assay Protocol Summary:
This is an enzyme assay using glucosylceramide from soy (Avanti Polar Lipids Catalog #: 131304P) as the substrate and recombinant human glucocerebrosidase as the enzyme preparation. Upon hydrolysis of the substrate, the glucose product can be detected using the Amplex Red Glucose Oxidase Assay Kit (Invitrogen catalog #: A22189). The product of this reaction can be read with a fluorescence plate reader with an excitation at 573 nm and an emission at 610 nm. Data were normalized to the controls for basal activity (without enzyme) and 100% activity (with enzyme). The AC50 values were determined from concentration-response data modeled with the standard Hill equation.
Assay buffer for enzyme reaction: 50 mM citric acid (titrated with potassium phosphate to pH 5.9), 0.01% Tween-20 (pH 5.9 is an optimal condition for this enzyme assay)
Assay buffer for Amplex Red reaction: Tris-HCl, pH 7.5
1536-well assay protocol for the glucocerebrosidase assay:
(1) Add 2 ul/well glucocerebrosidase enzyme solution (5 nM final)
(2) Add 23 nL compounds in DMSO solution. The final titration was 0.7 nM to 77 uM.
(3) Add 1 ul of glucosylceramide solution (50 uM final)
(4) Incubate at 37C for 40 min
(5) Add 2 ul tris-HCl buffer with Amplex Red reagents
(6) Incubate 45 min at room temperature.
(7) Detect the assay plate in a ViewLux plate reader (PerkinElmer) with Ex=573 nm and Em=610nm.
Keywords: Glucocerebrosidase, beta-glucosidase, Gaucher Disease, pharmacological chaperone, chaperone therapy, high throughput screening, glucocerebrosidase inhibitor, MLSMR, MLSCN, NIH Roadmap, qHTS and NCGC

Chain of Lysosomal acid glucosylceramidase (Homo sapiens) (P04062 whole entry N409S): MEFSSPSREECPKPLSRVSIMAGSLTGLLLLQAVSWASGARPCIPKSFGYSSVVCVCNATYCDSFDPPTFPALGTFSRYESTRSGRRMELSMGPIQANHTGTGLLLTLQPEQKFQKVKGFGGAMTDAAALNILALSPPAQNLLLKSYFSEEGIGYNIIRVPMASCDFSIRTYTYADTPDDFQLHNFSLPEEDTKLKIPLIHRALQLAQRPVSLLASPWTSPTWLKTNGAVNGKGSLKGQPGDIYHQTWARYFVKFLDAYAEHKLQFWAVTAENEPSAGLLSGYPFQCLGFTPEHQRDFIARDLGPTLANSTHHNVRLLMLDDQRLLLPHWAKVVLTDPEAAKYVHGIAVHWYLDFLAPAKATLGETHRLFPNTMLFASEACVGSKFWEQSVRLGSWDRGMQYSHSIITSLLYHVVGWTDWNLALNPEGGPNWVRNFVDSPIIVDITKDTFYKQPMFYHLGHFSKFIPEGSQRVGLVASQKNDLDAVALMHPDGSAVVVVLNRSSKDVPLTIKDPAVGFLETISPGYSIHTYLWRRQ

Structure (SMILES) | activity change, negative = inhibition [%] | Potency
Cc1ccccc1-c1nccc(NCc2cccs2)n1 | 10.1 | –
O=S(=O)(c1ccc2c(c1)OCCO2)N1CCN(c2nc(-c3cccs3)nc3ccccc23)CC1 | -13.9 | –
CSc1ccc(NC(=O)Nc2cc(C)ccn2)cc1 | -12.3 | –
Cc1cc(C)n2ncc(C(=O)Nc3ccc(Cl)c(Cl)c3)c2n1 | 13.9 | –
O=S(=O)(c1ccccc1)N1CCN(c2nc(-c3ccc(F)cc3)nc3cc(Cl)ccc23)CC1 | 12.6 | –
OCCNc1nc(-c2cccs2)nc2ccccc12 | -15.8 | –
CCC(C)c1ccc(NC(=O)c2cnn3c(C(F)F)cc(C)nc23)cc1 (stereo not given) | -16.7 | –
O=C(COc1ccccc1C(=O)c1cnn(-c2ccccc2)c1)Nc1ccccc1 | -6.49 | –
c1ccc(CNc2nc(-c3cccs3)nc3ccccc23)cc1 | -24.4 | –
S=C(NCCCc1cnc[nH]1)NCCCN(Cc1ccc(Cl)c(Cl)c1)c1ccc(Br)cn1 | – | 44.7 µM (active)
CCC(=O)OCCNc1nc(-c2ccccc2)nc2ccccc12 | 6.09 | –
CC(=O)Nc1ccc(NC(=O)COc2ccccc2C(=O)Nc2cccc(Cl)c2Cl)cc1 | -13.6 | –
COc1ccccc1OCC(=O)Nc1oc(-c2ccccc2)c(-c2ccccc2)c1C#N | -5.84 | –
O=S(=O)(c1ccccc1Cl)N1CCN(c2nc(-c3cccs3)nc3ccccc23)CC1 | 1.96 | –
Cc1cccc(/C=N/NC(=O)NC23CC4CC(CC(C4)C2)C3)n1 | -1.18 | –
O=S(=O)(c1ccc(Cl)cc1)N1CCN(c2nc(Nc3cc(Cl)ccc3O)nc3ccccc23)CC1 | – | 14.1 µM (active)
CCCNC(=O)COC(=O)c1ccccc1OCC(=O)Nc1ccc(Br)cc1 | 7.88 | –
O=S(=O)(c1cccc2ccccc12)N1CCN(c2nc(-c3cccs3)nc3ccccc23)CC1 | -9.47 | –
Cc1ccc(NC(=O)COc2ccccc2C(=O)Nc2ccccc2)cc1Cl | 2.52 | –
Cc1cc(C)cc(N(CC(=O)NC2CCC(C)CC2)S(=O)(=O)c2c(C)[nH]c(=O)[nH]c2=O)c1 (stereo not given) | – | 35.5 µM (active)

Structure (SMILES) | activity change, negative = inhibition [%] | Potency
CCc1ccc(NC(=O)c2cnn3c(C(F)F)cc(C)nc23)cc1 | -7.13 | –
COc1ccccc1NC(=O)COc1ccccc1C(=O)Nc1ccccc1 | -31 | –
COc1cc(OC)c2c(N)c(C#N)c(C(F)(F)C(F)(F)F)nc2c1 | 8.65 | –
CC(C)(C)C(=O)OCCNc1nc(-c2ccccc2)nc2ccccc12 | – | 39.8 µM (active)
O=S(=O)(c1ccc(Cl)cc1)N1CCN(c2nc(-c3ccc(Cl)cc3)nc3ccccc23)CC1 | 20 | –
COc1ccc(-c2nc(N3CCN(S(=O)(=O)c4ccc(F)cc4)CC3)c3ccccc3n2)cc1 | 14.6 | –
c1ccc2c(NCC3CCCO3)nc(N3CCOCC3)nc2c1 (stereo not given) | -8.4 | –
COc1ccc(-c2nc(N3CCN(S(=O)(=O)c4ccc(C)cc4)CC3)c3ccccc3n2)cc1 | 22.7 | –
Cc1cc(C)n2ncc(C(=O)Nc3cccc(O)c3)c2n1 | -3.54 | –
O=C(Nc1cnn(Cc2ccc(F)cc2)c1)c1cnn2c(C(F)F)cc(-c3ccccc3)nc12 | -6.37 | –
O=C(c1ccc2c(c1)OCCO2)N1CCN(c2nc(-c3cccs3)nc3ccccc23)CC1 | 9.84 | –
CCOc1ccc(N(CC(=O)Nc2ccc(C)cc2)S(=O)(=O)c2c(C)[nH]c(=O)[nH]c2=O)cc1 | -20.8 | –
O=S(=O)(c1ccc(F)cc1)N1CCN(c2nc(-c3ccccc3)nc3cc(Cl)ccc23)CC1 | 19.5 | –
CC(C)(C)c1ccc(S(=O)(=O)N2CCN(c3nc(-c4cccs4)nc4ccccc34)CC2)cc1 | 15.3 | –
COc1cccc(CN(C)c2nc(-c3cccs3)nc3ccccc23)c1 | -8.66 | –
O=S(=O)(c1ccc(Cl)cc1)N1CCN(c2nc(-c3ccc(F)cc3)nc3cc(Cl)ccc23)CC1 | 16.7 | –
COc1ccc(N(CC(=O)NC2CCCCC2)S(=O)(=O)c2c(C)[nH]c(=O)[nH]c2=O)cc1 | -12.7 | –
O=S(=O)(c1ccc2ccccc2c1)N1CCN(c2nc(-c3cccs3)nc3ccccc23)CC1 | -5.05 | –
O=C(Nc1cc(Br)ccc1O)c1cnn2c(C(F)F)cc(C3CC3)nc12 | -28.3 | –
O=S(=O)(Cc1ccccc1)N1CCN(c2nc(-c3cccs3)nc3ccccc23)CC1 | -0.322 | –
